TDP1 cell noCPT – qHTS for Inhibitors of human tyrosyl-DNA phosphodiesterase 1 (TDP1): qHTS in cells in absence of CPT | DT40 Tdp1-/- hTDP1 cells, no CPT, ATP luminescence, 48 h | Potency, µM (titrated, usually from 46.2 µM), inactives show at the top dose activity change, negative = growth inhibition, most hits filed as inhibitors | 420,000 compounds, 15% hits; also: nearly all actives have a fitted effect of over 55% in size
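DT40 Tdp1-/-;hTDP1 cells, no CPT (DMSO vehicle only), 400 cells/well; compounds pin-transferred; ≥48 hr, 37 °C; CellTiter-Glo 30 min RT dark, luminescence read.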
VP16 counter – counter-screen for ROR gamma inhibitors: Gal4-VP16 reporter | Drosophila S2 Gal4-VP16 UAS-luciferase, luminescence, 20 h | Potency, µM (titrated, usually from 53.6 µM), for the others: at the highest dose activity, negative = inhibition, most hits filed as inhibitors | 310,000 compounds, 3.5% hits;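 also: Gal4-VP16 expression switched on by copper sulfate through the metallothionein promoter; nearly all actives have a fitted effect of over 50% in size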
TDP1 block – blocks human tyrosyl-DNA phosphodiesterase 1; Q9NUW8; recombinant TDP1, AlphaScreen DNA substrate cleavage; Potency, µM (titrated, usually from 130 µM), inactives show at the highest dose activity change, negative = inhibition, hits mostly inhibitors; 350,000 compounds, 0.28% hits; AID 485290; also: nearly all actives have a fitted effect of over 40% in size
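AlphaScreen read-out: signal falls as enzyme removes the 3' tyrosine-FITC from a 5'-biotinylated DNA oligo (15 nM, 5 min, RT). Enzyme was E. coli-made recombinant Tdp1 at 1 nM, exposed to compound for 15 min beforehand; beads 10 ug/ml, 10 min.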
RORg inh – ROR gamma (mouse) transcription inhibition | P51450 | Drosophila S2 Gal4-RORgamma UAS-luciferase reporter, 20 h | Potency, µM (series often up to 53.6 µM), for inactives: at the highest dose activity change, negative = inhibition, usual class: inhibitors | 310,000 compounds, 5.4% hits; also: nearly all actives have a fitted effect of over 60% in size
Target sequence (P51450 whole entry, looked up, the tested form may be a part): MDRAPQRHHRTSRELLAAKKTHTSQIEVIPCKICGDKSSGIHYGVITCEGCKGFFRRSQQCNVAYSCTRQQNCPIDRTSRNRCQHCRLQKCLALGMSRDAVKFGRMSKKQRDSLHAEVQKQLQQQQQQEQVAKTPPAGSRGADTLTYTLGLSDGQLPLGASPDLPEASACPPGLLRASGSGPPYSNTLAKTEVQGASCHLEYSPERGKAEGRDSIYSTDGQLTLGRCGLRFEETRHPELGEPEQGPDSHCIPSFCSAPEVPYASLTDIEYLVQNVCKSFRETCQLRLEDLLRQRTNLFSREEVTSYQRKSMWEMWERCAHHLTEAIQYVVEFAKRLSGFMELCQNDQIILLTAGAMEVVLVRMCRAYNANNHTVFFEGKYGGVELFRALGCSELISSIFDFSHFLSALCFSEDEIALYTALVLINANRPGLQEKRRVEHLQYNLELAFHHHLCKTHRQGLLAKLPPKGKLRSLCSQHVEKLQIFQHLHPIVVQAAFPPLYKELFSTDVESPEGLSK
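A Gal4/UAS one-hybrid system in insect cells: metallothionein-promoter Gal4–ROR gamma fusion plus Photinus luciferase reporter. Copper sulfate 700 uM final, 20 hr ambient incubation, luminescent detection after 10 min with reagent.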
TDP1 cell CPT – growth inhibition of DT40 Tdp1-/-;hTDP1 cells with camptothecin (screen for TDP1 inhibitors) | chicken DT40 Tdp1-/-;hTDP1 cells + 20 nM CPT, ATP luminescence, 48 h | Potency, µM (titrated, usually from 46.2 µM), without a hit: at the top dose activity change, negative = growth inhibition, actives largely listed as inhibitors | 420,000 compounds, 12% hits; also: nearly all actives have a fitted effect of over 55% in size
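Cell growth measured by CellTiter-Glo luminescence after a minimum 48 h, 37 C compound exposure with 20 nM CPT in Tdp1-knockout DT40 cells stably expressing hTDP1, seeded 400/well; qHTS titration format.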
Numbers without * were called inactive; ? = inconclusive; . = not tested or not shown; [ ] = remark or other dose. An excerpt weighted towards active compounds, which were near 19% of everything screened. Calls follow the shape of the dose curve; as a rule, active = well fitted curve in the direction sought with a large enough effect; inconclusive = small, poorly fitted or top-dose-only effect, or another doubt; inactive = no such curve, though single readings can be large; an effect the other way counts as inactive or inconclusive. % is scaled to controls: 0 for no effect and ±100 for the full control effect; potency is read from the fitted curve at half-maximal effect.

SMILES	TDP1 cell noCPT	VP16 counter	TDP1 block	RORg inh	TDP1 cell CPT
COc1ccc(S(=O)(=O)Nc2ccc3c(c2)C(=O)N([C@H](C)CO)C[C@H](C)[C@H](CN(C)Cc2ccc(C(=O)O)cc2)O3)cc1	2.9%	.	1.7%	.	-8.1%
O=C(C[C@H]1C/C=C\CC[C@H](Cc2ccc(F)cc2)C(=O)O[C@@H](c2ccccc2)CNC1=O)N[C@H](CO)Cc1ccccc1	?	.	-2.7%	.	?
Cc1ccc(/C=N/NC(=O)Cc2ccc(O)cc2)s1	0.3%	6.5%	-4.8%[56.1 µM]	3.8%	1.7%
O=C(CSCC(=O)OCC(=O)N1CCN(C(=O)c2ccco2)CC1)Nc1ccc(Cl)cc1	-14.3%	.	.	.	0.5%
O=C(C1CCCN(S(=O)(=O)c2cccc3nonc23)C1)N1CCN(c2ccccc2)CC1 (stereo unspecified)	22.4µM*	-8.3%	6.8%	2.8%	?
Cc1nc(N2CCN(c3ccccn3)CC2)c2c(C)c(C(=O)Nc3c(F)cc(F)cc3Br)sc2n1	13µM*	24.9%	4.9%	12.6%	16.4µM*
Cc1cc2nc(C)n(CCCNC(=O)Nc3ccc(F)cc3)c2cc1C	23.1µM*	4.4%	4.5%	12.2%	?
CC(C)CC(=O)Nc1ccc2nc(SCC(=O)N3CCCC3)sc2c1	23.1µM*	.	5.7%	.	23.1µM*
COc1ccc(C2=Nc3ccccc3OC2)cc1	14.6µM*	-1.0%	3.9%	3.6%	25.9µM*
CC(O)(c1cccnc1)c1nc(-c2ccc3c(c2)OCO3)cs1 (stereo unspecified)	?	.	.	.	16.4µM*
CC(=O)/C(=N\Nc1ccccc1)Sc1nnc(-c2ccccc2)n1-c1ccccc1	-21.5%	?	5.3%	10µM*	-22.9%
COC(=O)c1cn(CC(=O)Nc2ccc(OC)cc2)c2ccccc12	3.9%	-1.3%	.	-1.1%[1.91 µM]	-13.5%
CS(=O)(=O)N(Cc1ccccc1)c1ccccc1C(=O)N1CCN(c2ccccc2)CC1	16.4µM*	-2.2%	2.3%	5.6%	20.6µM*
O=C(CC(=O)c1ccccc1)c1ccccc1	?	7.94µM*	.	3.98µM*	?
COc1ccccc1-c1cnc(C(O)c2cc(Cl)cc(Cl)c2)[nH]1 (stereo unspecified)	?	.	.	.	20.6µM*
Cc1nc(C(=O)NNC(=O)c2ccc(C(F)(F)F)cc2)cs1	20.6µM*	?	.	5.01µM*	?
COc1ccc(OC)c(N(C)S(=O)(=O)c2ccc3c(c2)N(C(C)=O)CCO3)c1	-4.7%	-0.5%	2.8%	-1.5%	2.7%
Cc1ccccc1C(=O)Nc1cccc(N)c1	1.5%	-25.0%	4.3%	21.8%	1.9%
COc1ccc(NC(=O)CSc2nnc(C3CC3)n2C)cc1S(=O)(=O)N1CCOCC1	-0.1%	.	-13.0%	.	0.6%
COc1c[nH]n(C2CCCCC2)c(=O)c1=O	-19.7%	?	3.9%	20µM*	?
Cn1c(C(=O)c2ccccc2)nc2ccccc21	1.3%	29.4%	.	13.2%	2.3%
O=C(Nc1ccc(N2CCCC2)c(Cl)c1)c1ccc(Br)o1	?	13.7%	9.4%	34.3%	18.4µM*
CC(C)C(=O)Nc1c(-c2cccc(Cl)c2)c(=O)c2ccccc2n1C	23.1µM*	3.8%	.	-2.2%	18.4µM*
CC(=O)N1c2ccc(S(=O)(=O)NCC3CCC(C(=O)N4CCCC(C)C4)CC3)cc2CC1C (stereo unspecified)	?	-0.3%	3.3%	0.7%	16.4µM*
CCSc1nc2sc3c(c2c(=O)n1-c1ccccc1C)CCN(C)C3	29.1µM*	12.8%	.	-17.0%	?
SMILES	TDP1 cell noCPT	VP16 counter	TDP1 block	RORg inh	TDP1 cell CPT
Cc1ccc(S(=O)(=O)N2CCCCC2)cc1C(=O)N1CCCCCC1	-11.8%	.	1.7%	.	-13.3%
O=C(/C=C/c1ccccc1)CC(=O)c1ccccc1O	18.4µM*	11.2µM*	.	?	?
CCN1CCN(C(=O)c2ccc3c(c2)N(Cc2ccc(C)cc2)CCS3)CC1	23.1µM*	-8.6%	6.2%	-2.9%	20.6µM*
COc1ccccc1CNC(=O)c1ccc2c(=O)n(CC3CCCO3)c(=S)[nH]c2c1 (stereo unspecified)	?	-23.2%	1.8%	-39.2%	?
Cc1ccc(NS(=O)(=O)c2cc3c(cc2Cl)CCC(=O)N3)cc1C	.	.	0.6%	.	.
COc1ccc(CC2(CO)CCN(C(C)Cc3ccc(Cl)cc3)CC2)cc1 (stereo unspecified)	?	-13.3%	.	-0.1%	?
CN(C)/N=C/C=C1\CCC/C(=C\c2ccc(F)c(F)c2)C1=O	25.9µM*	?	0.0%	?	?
CCC(=O)Nc1ccc(C(=O)COC(=O)CCN2C(=O)C3CC=CCC3C2=O)cc1 (stereo unspecified)	-2.8%	.	-2.0%	.	-0.3%
O=C(CCSc1nc2ccccc2s1)N/N=C/c1c(O)ccc2ccccc12	3.66µM*	1µM*	5.6%	1.41µM*	6.51µM*
O=C(NNC(=S)Nc1cccc(C(F)(F)F)c1)c1ccc(Cl)cc1Cl	25.9µM*	?	8.2%	?	?
CCC1NC(=O)c2cc3ccccc3cc2-n2c1nc1ccc(F)cc1c2=O (stereo unspecified)	23.1µM*	.	.	.	?
CCNC(=S)N/N=C/c1ccc(OCC(=O)Nc2ccc(C)cc2)cc1	-30.0%	?	5.7%	17.8µM*	?
COc1ccc(OC)c(C(=O)NC(CC(N)=O)c2ccc(NCCOc3ccccc3)c([N+](=O)[O-])c2)c1 (stereo unspecified)	?	-3.1%	.	10.2%	?
COc1ccccc1C(=O)NC(CCSC)C(=O)NNC(=O)c1ccc(F)cc1 (stereo unspecified)	-23.1%	-16.9%	6.2%	3.1%	-28.0%
CCOC(=O)C1(Cc2ccc(Cl)cc2)CCN(C(C)Cc2ccc(O)c(OC)c2)CC1 (stereo unspecified)	3.26µM*	15.8µM*	.	-11.7%	9.2µM*
COc1cc2c(cc1O)CC[C@@H]1[C@@H]2CC[C@]2(C)[C@@H](O)CC[C@@H]12	4.61µM*	-7.4%	8.7%	-20.0%	1.84µM*
COc1ccc(-c2[nH]nc3nc(N4CCN(C(=O)c5ccoc5)CC4)cc(C(F)(F)F)c23)cc1	8.2µM*	.	.	.	8.2µM*
Cn1c(O)c(C2=c3ccccc3=NC2=O)sc1=Nc1ccc(Cl)cc1	?	-0.2%	2.6%	?	23.1µM*
CCC(=O)NC(c1ccc(F)cc1)c1cc(Cl)c2cccnc2c1O (stereo unspecified)	.	.	0.4%	.	.
